# Rows were chosen to be rich in hits. Some 2.8% of all compounds tested hit in one or more screens of this group.
# PAX8 reporter: inhibitors of PAX8 transcriptional activity in RMG-I cells; RMG-I TPO-luciferase reporter, SteadyGlo, 24 h; inhibition, % at 12.6 µM; 360,000 tested, 1.2% active; AID 652154;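 active = mean replicate inhibition at least 60% with every replicate also reaching 60%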;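 also: luciferase light reporting Pax8 driven TPO promoter activity; plate controls were median of neutral control wells for no effect and mitoxantrone controls for full effect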
# Shn3 3UTR inh: reduces Shn3 3'UTR luciferase signal in osteoblasts. Clone20 osteoblast Shn3 3'UTR firefly luciferase, 24 h. inhibition, % at 12.5 µM. 360,000 tested, 0.52% active. AID 588674;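 active = mean inhibition of at least 75% with every replicate also reaching 75%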;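 also: 0% = median of neutral control wells and 100% = pilot-screen positive control compound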
# N-glyco inh: blocks N-linked glycosylation in D54 reporter cells; D54 ERlucT glycosylation luciferase reporter, 24 h; percent of 100 nM tunicamycin response; reporter increase, % at 12.5 µM; 360,000 tested, 0.23% active; AID 588692;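 active = mean luciferase reporter signal, scaled so untreated is 0 and the glycosylation-blocking control 100, at or above a set limit in every replicate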;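 also: luciferase carries N-glycosylation sites so blocking glycosylation raises the light; 0% = median of neutral control wells and 100% = median of 100 nM tunicamycin wells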
# NSD2 HMT inh: inhibitors of human histone methyltransferase NSD2 | NSD2 peptide methylation, AlphaScreen, 120 min | inhibition, % at 12.5 µM | 310,000 tested, 0.54% active | AID 743445; in the data active = inhibition above about 50%
# Target sequence (O96028 whole entry, looked up): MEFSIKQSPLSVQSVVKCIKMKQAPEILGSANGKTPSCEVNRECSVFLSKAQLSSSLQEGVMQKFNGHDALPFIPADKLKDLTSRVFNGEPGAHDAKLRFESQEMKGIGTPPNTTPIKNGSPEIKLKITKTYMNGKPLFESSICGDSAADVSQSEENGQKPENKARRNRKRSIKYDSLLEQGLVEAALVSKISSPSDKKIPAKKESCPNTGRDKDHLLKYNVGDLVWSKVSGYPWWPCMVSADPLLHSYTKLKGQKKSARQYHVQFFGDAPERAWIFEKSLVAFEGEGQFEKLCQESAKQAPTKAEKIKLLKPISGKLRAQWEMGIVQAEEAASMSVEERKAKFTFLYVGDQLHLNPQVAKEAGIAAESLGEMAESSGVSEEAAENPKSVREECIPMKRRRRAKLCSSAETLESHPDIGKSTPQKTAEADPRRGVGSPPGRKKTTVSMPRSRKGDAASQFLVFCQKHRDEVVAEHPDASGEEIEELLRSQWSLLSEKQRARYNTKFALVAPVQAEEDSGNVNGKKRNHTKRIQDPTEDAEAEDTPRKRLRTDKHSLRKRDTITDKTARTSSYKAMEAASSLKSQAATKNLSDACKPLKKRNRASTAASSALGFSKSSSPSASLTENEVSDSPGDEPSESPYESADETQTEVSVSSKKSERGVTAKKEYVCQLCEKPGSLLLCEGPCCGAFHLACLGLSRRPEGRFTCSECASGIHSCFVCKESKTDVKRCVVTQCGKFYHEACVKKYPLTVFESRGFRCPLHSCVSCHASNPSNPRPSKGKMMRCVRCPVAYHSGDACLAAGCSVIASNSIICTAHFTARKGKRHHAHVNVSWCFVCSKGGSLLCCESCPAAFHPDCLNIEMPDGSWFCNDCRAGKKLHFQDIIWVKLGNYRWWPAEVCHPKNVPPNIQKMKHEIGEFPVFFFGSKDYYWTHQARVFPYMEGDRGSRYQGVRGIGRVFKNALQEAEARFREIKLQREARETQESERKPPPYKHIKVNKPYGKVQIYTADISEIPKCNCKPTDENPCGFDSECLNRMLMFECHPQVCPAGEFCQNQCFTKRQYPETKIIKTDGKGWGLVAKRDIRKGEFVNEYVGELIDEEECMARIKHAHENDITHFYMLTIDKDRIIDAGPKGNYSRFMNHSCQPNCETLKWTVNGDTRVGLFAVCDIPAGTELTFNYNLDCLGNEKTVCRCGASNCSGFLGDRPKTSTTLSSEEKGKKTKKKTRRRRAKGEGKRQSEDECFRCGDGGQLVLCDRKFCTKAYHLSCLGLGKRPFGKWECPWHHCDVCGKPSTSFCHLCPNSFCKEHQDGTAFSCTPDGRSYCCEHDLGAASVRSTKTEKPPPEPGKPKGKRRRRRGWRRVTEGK
# EBV LMP1 NFkB: Epstein-Barr LMP1 NF-kappaB reporter inhibition; LMP1-induced NF-kappaB luciferase reporter cells, luminescence; inhibition, % at 12.5 µM; 350,000 tested, 0.69% active; AID 504558; in the data active = inhibition above about 41%;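 also: 0% = neutral control wells and 100% = reference inhibitor control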
# Env fusion inh: inhibitors of HIV Env-mediated cell fusion; HeLa-JRFL Env/CEM21 cell fusion, luciferase; inhibition, % at 12.3 µM; 360,000 tested, 1.1% active; AID 651610;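 active = mean replicate inhibition score of at least 50 and every replicate individually at or above 50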;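 also: 0% = plate neutral controls and 100% = maraviroc near 300 nM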
# Numbers without * were called inactive; / = no result shown; [ ] = dose if it differs, or a comment.
SMILES,PAX8 reporter,Shn3 3UTR inh,N-glyco inh,NSD2 HMT inh,EBV LMP1 NFkB,Env fusion inh
c1ccc(-n2ncc3c(N4CCCCC4)ncnc32)cc1,21.1,9.4,-18.6,/,40.5*,0.6
CCc1nnc(NC(=O)c2nc(S(=O)(=O)Cc3cccc(C)c3)ncc2Cl)s1,28.2,96.8*,8.1,-0.3,65.8*,63.4*
O=C1S/C(=C\c2ccc(N3CCOCC3)o2)C(=O)N1Cc1c(F)cccc1Cl,/,96.3*,3.3,0.1,-1.2,/
C[C@@H]1CN([C@H](C)CO)S(=O)(=O)c2ccc(C#CCN(C)C)cc2O[C@@H]1CN(C)S(C)(=O)=O,/,/,/,/,/,-0.4[16.7 µM]
C[C@@H]1CN([C@H](C)CO)C(=O)c2cc(NC(=O)Nc3ccccc3)ccc2O[C@@H](C)CCCCO[C@H]1CN(C)C(=O)Nc1ccc(C(F)(F)F)cc1,84.2*,/,/,/,/,/
COc1ccc(-c2cc(C)no2)cc1S(=O)(=O)NCC(C)c1ccccc1 (stereo not drawn),-0.1,-0.2,-1.9,3.0,-2.5,55.9*
CO[C@@H]1CN(C)C(=O)c2cc(NC(=O)C3CCCC3)ccc2OC[C@@H](C)NC[C@@H]1C,6.6,/,/,/,/,/
O=C(NCCC1=CCCCC1)C1CCC(CNc2nc(=S)[nH]c3ccccc23)CC1 (stereo not drawn),-4.3,53.6,58.4*,-0.5,-1.6,-25.9
C[C@@H]1CN([C@H](C)CO)C(=O)c2cc(C#CC(C)(C)O)cnc2O[C@@H]1CN(C)C(=O)C1CCC1,0.6,/,/,/,/,/
C[C@@H]1CN([C@@H](C)CO)C(=O)c2cc(NC(=O)CCN3CCOCC3)ccc2O[C@@H]1CN(C)Cc1ccc(Cl)c(Cl)c1,13.6,/,/,/,/,-8.4[16.7 µM]
C[C@H](C(=O)N(C)C[C@@H]1OCc2ccccc2-c2ccccc2C(=O)N([C@@H](C)CO)C[C@@H]1C)c1ccccc1,-1.9,/,/,/,/,57.8*[16.7 µM]
COc1ccccc1NS(=O)(=O)c1cccc(C(=O)N/N=C/c2ccc([N+](=O)[O-])o2)c1,93.0*,52.7,1.3,0.1,-55.5,-4.3
O=C(C1CCC1)N1CCCCN2[C@H](CO)[C@H](c3ccc(C#CC4CCCC4)cc3)[C@H]2C1,38.7,/,/,/,/,/
CC(C)(C)C1C/C(=C/c2ccccn2)C(=O)/C(=C/c2ccccn2)C1 (stereo not drawn),/,94.9*,-23.0,/,86.5*,/
CCOC(=O)[C@H]1[C@H]2COc3ccc(Br)cc3[C@@H]2N2C(=O)N(c3ccc(F)cc3)C(=O)[C@@]12C,12.1,3.3,-3.0,/,3.1,13.3
O=C(NC(=S)Nc1cccc2ncccc12)c1ccco1,12.0,0.5,1.8,-2.5,3.0,-3.6
CCOC(=O)[C@]12CCCC=C1N(Cc1cccc3ccccc13)C(=O)[C@H](CC(=O)NCc1cccc3ccccc13)C2,16.8,/,/,/,/,-8.3
O=C(CCS(=O)(=O)c1ccc(F)cc1)Nc1nc(-c2ccccn2)cs1,84.5*,31.4,-8.6,-0.1,10.6,4.9
Cc1ccc(N=Nc2cc(C)ccc2O)c(C)c1,-54.8,-64.5,-2.2,31.6,-12.7,-52.6
Cc1cnc(NC(=O)CSc2nnc(C)n2N)s1,130.3*,-20.3,2.9,0.9,-2.3,/
CSc1nc(-c2ccc(Cl)cc2)c(C#N)c(=O)[nH]1,-3.3,-9.9,-0.7,-0.4,3.0,59.3*
Cc1nc2ccccn2c1C(=O)N=Nc1c(O)n(CCC(C)C)c2ccccc12,5.9,86.0*,-8.2,-2.2,36.2,26.4
CSc1nc(C)cc(C)c1C#N,/,0.6,-7.4,-0.9,93.6*,/
COc1ccc2c3c([nH]c2c1)[C@@H](CO)N(C(=O)Nc1cccc(F)c1)CC31CCN(S(=O)(=O)c2cccc(C)c2)CC1,95.9*,/,/,/,/,/
O=c1[nH]c(=O)n(C2OC(CO)C(O)C2O)cc1F (stereo not drawn),/,70.6,1.3,-1.4,-14.1,/
SMILES,PAX8 reporter,Shn3 3UTR inh,N-glyco inh,NSD2 HMT inh,EBV LMP1 NFkB,Env fusion inh
C=CCn1c(SC(C)C(=O)NCc2ccc3c(c2)OCO3)nc2scc(-c3ccccc3)c2c1=O (stereo not drawn),/,3.2,-3.9,-1.4,11.1,119.2*
CCC(=O)Nc1ccc2c(c1)C(=O)N(C)[C@H]1CC[C@@H](CC(=O)NCc3ccccc3)O[C@@H]1CO2,-0.4,/,/,/,/,6.4[16.7 µM]
COc1cc2c(cc1OC)C(c1ccc(-c3ccccc3Cl)o1)=NCC2,/,64.5,-5.3,2.3,50.7*,/
COc1ccc(-c2cc3ccccc3oc2=O)cc1NC(=O)c1ccc([N+](=O)[O-])o1,/,4.6,49.5*,2.2,-19.8,-55.4
C[C@H](CO)N1C[C@H](C)[C@@H](CN(C)S(=O)(=O)c2ccc(F)cc2)Oc2c(NC(=O)C3CC3)cccc2C1=O,1.3,/,/,/,/,-24.0[16.7 µM]
O=C(CCN1C(=O)/C(=C/c2ccccc2Cl)SC1=S)Nc1ccccc1C(=O)O,100.5*,-7.9,-0.4,12.6,-4.9,-15.8
C=CC[C@@H](CC(=O)N(CCO)Cc1ccccc1)C(=O)N[C@H](COC(=O)[C@@H](CC=C)Cc1ccc(F)cc1)Cc1c[nH]c2ccccc12,36.8,7.0,-0.3,/,-4.5,-9.4

# High-throughput results as filed in PubChem.
